# Bioassay records (PubChem)
# WT yeast gro inh = growth inhibition of WT yeast, mitochondrial fusion screen; mitochondrial fusion phenotypic screen, WT strain; inhibition, % at 10 µM; 190,000 tested, 2.1% active; AID 1362; in the data active = inhibition above about 58%; tested in S. cerevisiae
# Lmaj promast = Leishmania major promastigote growth inhibition | AID 1063 | inhibition, % at 10 µM | Leishmania major promastigotes, resazurin fluorescence viability | 200,000 tested, 9% active; in the data active = inhibition above about 50%;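 also: promastigotes grown with compound for 44 hours at 28 °C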
# INS promoter inh = TRM-6 insulin promoter activity inhibition; AID 1273; TRM-6 cells (human fetal islet line), insulin promoter-eGFP reporter, imaging; reporter expression induced with tamoxifen; inhibition, % at 2 µM; 130,000 tested, 0.9% active;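 active = inhibition above the mean plus 3 SD, with well images judged a real hit on visual review, cut at about 60% in these data, passing the limit was not always enough; inconclusive = inhibition over the cutoff but images rejected on review; inactive = inhibition not above the cutoff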
# Insulin prom up = MIN6 insulin promoter up-regulation; 190,000 tested, 0.3% active; z-score at 5 µM; AID 1625; MIN6 insulin promoter-GFP reporter, high-content imaging; active compounds read high;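 active = z-score above 3 at 5 µM with at least 500 cells counted in the well; inconclusive = wells under 500 cells, flagged as cytotoxic or low count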
# Autophagy HCS = autophagy modulation, high-content screen; MEF GFP-LC3 puncta imaging; test concentration mostly 10 µM; calls only at 10 µM (by protocol); 190,000 tested, 0.98% active;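 active = percentage of spot-positive cells more than 3 SD above its plate mean, without a fluorescence outlier flag or 80% toxicity; inconclusive = no clear call, values can overlap the other calls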
# Hits are given with their value; - = inactive; ? = inconclusive; . = no result shown; + = active, no number. In the library only some 11% were active in any assay of this set; here they are far more common.
SMILES,WT yeast gro inh,Lmaj promast,INS promoter inh,Insulin prom up,Autophagy HCS
Cc1ccc2nc(/C(C#N)=C\c3ccc(Oc4ccc(C(F)(F)F)cc4[N+](=O)[O-])cc3)[nH]c2c1,-,-,.,-,-
O=C(COC(=O)CCC(=O)c1ccc(Cl)cc1)NC1CC1,-,-,-,-,-
COc1ccc(S(=O)(=O)Nc2cc(Sc3ncn[nH]3)c(O)c3ccccc23)cc1,94.1,100.4,-,?,-
COc1cc(C2=NOC(C(=O)NCc3ccc(F)cc3)C2)cc(OC)c1OC (stereo not given),-,-,-,-,+
O=C(Oc1c(CN2CCOCC2)cc(Cl)c2cccnc12)c1ccccc1F,-,100.6,.,-,-
N#CCOC(=O)/C=C/c1ccc2c(c1)OCO2,-,-,.,-,-
CC(C)Cn1c(N)c(C(=O)COC(=O)c2cc(C(F)(F)F)nc3ccccc23)c(=O)n(C)c1=O,-,-,-,-,-
Cc1ccc(C(=O)/C=C/c2ccco2)c(O)c1,-,-,-,-,-
CNS(=O)(=O)c1cnccc1N1CCN(c2cccc(Cl)c2)CC1,-,100,-,-,-
CC(=O)c1cccc(CN2CCN(Cc3ccc(F)cc3)C(CCO)C2)c1 (stereo not given),-,87,-,.,-
CCCC(=O)Nc1ccc(Nc2ccccc2)cc1,-,64,-,-,-
COc1ccc(-c2cc(C(=O)c3c(N)n(C)c(=O)n(C)c3=O)c3ccccc3n2)cc1OC,-,-,.,-,-
Cc1cc(C(=O)N2CCc3c([nH]c4ccccc34)C2c2cccc(Cl)c2)nn1C (stereo not given),61,-,-,.,-
C/C(=N\Nc1nc(-c2ccccc2)cs1)c1cccs1,-,79,-,-,-
COC(=O)c1ccc(=O)n(Cc2ccco2)c1,-,-,-,-,-
COC(=O)c1ccc(OC(=O)CCN2c3ccccc3Sc3ccccc32)cc1,61.3,-,.,-,-
CCNC(=O)c1cc(Cl)ccc1OC,-,56,-,-,-
CCCCCCCN1C2=NCCN2c2ccccc21,.,.,.,-,.
Cc1cc(N2CCCN(C)CC2)nc2cc(Cl)ccc12,-,80.2,-,-,-
Cc1ccc(OCCn2cc(Br)c(=O)[nH]c2=O)cc1,-,-,-,-,-
Cc1ccc(NC(=O)/C=C/c2ccc([N+](=O)[O-])s2)c(C)c1,-,-,-,13,-
CCNC(=O)N1CCOCC1,-,-,86,-,-
CC(=O)CCn1cc([N+](=O)[O-])nc1C,.,.,.,-,.
CCCCNCCOCCSc1ccc(Cl)cc1,-,99,-,-,-
O=C(CCCO)c1ccc2c(c1)OCCO2,-,-,-,-,-
SMILES,WT yeast gro inh,Lmaj promast,INS promoter inh,Insulin prom up,Autophagy HCS
CN(CCc1ccccn1)Cc1ccc(Cl)cc1Cl,-,-,-,.,-
C=CCSc1nnc2c(n1)OC(c1c(C)[nH]n(-c3ccccc3)c1=O)Nc1ccccc1-2 (stereo not given),-,-,-,-,-
COC(=O)c1c(NC(NC(=O)C(C)C)C(Cl)(Cl)Cl)sc2c1CCC2 (stereo not given),59.7,53.3,-,-,-
Cn1c(C(=O)N2CCc3ccccc3C2)cc2oc3ccccc3c21,66,-,-,-,-
COC(=O)c1ccc(COc2ccccc2/C=N/NC(=O)c2cccnc2)cc1,-,-,.,-,-
O=C(Sc1cccc2cccnc12)c1ccc(F)cc1,-,100.5,-,?,-
CCCCN(C)C(=O)C1CCN(CCCc2ccccc2)CC1,-,82,.,-,-
Cc1cc(C(=O)CN2C(=O)NC3(CCCc4ccccc43)C2=O)c(C)n1Cc1ccccc1 (stereo not given),-,53.3,-,-,-
Cc1ccc(C)c2sc(NC(=O)c3ccc(N4CCCCC4)c([N+](=O)[O-])c3)nc12,-,80.9,.,-,-
O=S(=O)(N1CCCCC1)N1CCN(CC(O)COc2ccc3cc(Br)ccc3c2)CC1 (stereo not given),-,-,.,.,-
COc1ccc(CCN(C)C(=O)C2CCN(Cc3ccccc3)CC2)cc1OC,-,-,.,-,-
O=C(NCc1ccco1)c1ccc([N+](=O)[O-])o1,-,63,.,-,-
CCC(Oc1ccc2c(=O)c(-c3ccccc3OC)coc2c1)C(=O)OCc1ccccc1 (stereo not given),-,-,-,-,-
CNC(=O)COC(=O)c1ccc(Cl)c(S(=O)(=O)N2CCCC2)c1,-,-,-,-,-
COc1ccc(CCN2C(=S)NC3CC2(C)Oc2ccc([N+](=O)[O-])cc23)cc1OC (stereo not given),-,-,-,-,-
Cc1ccc(CN2CCc3c(OCC(=O)Nc4cccc(C)c4C)cccc3C2=O)cc1,-,97,-,-,-
CC(C)N(C(=O)Cc1ccccc1[N+](=O)[O-])C(C)C,-,-,.,-,-
O=C(NCCCn1ccnc1)/C(=C/c1ccco1)NC(=O)c1ccco1,.,.,.,-,.
O=C(CCN1C(=O)C2C3C=CC(C3)C2C1=O)N1CCN(c2ccccn2)CC1 (stereo not given),-,-,-,-,-
CC(=O)Nc1ccc2c(c1)ncn2-c1ccccc1,.,.,.,-,.
CCOc1cccc(CNc2ccc(O)cc2)c1OCc1ccc(Cl)cc1,-,100,-,-,-
CN1/C(=C\C(=S)NC(=O)c2ccccc2Cl)C(C)(C)c2ccccc21,-,-,-,?,-
CC(C)(C)C(=O)Nc1cccc2[nH]ncc12,-,-,-,-,-
CCOC(=O)Cn1c(=O)c(-c2cc(Br)ccc2N)nc2ccccc21,.,.,.,6.8,.
Cc1ccc(/C=N/NC(=O)c2cc3c(ccc4ccccc43)o2)cc1[N+](=O)[O-],-,-,.,-,-
SMILES,WT yeast gro inh,Lmaj promast,INS promoter inh,Insulin prom up,Autophagy HCS
CN1CCN(CCC(=O)N2c3ccccc3Sc3ccc(Cl)cc32)CC1,-,100.8,-,-,-
COCCNC(=S)N(CCc1c(C)[nH]c2ccc(C)cc12)Cc1cc(OC)c(OC)c(OC)c1,-,53,-,-,-
CNc1nc(SCc2ccccc2)nc(N2CCOCC2)n1,-,-,-,-,-
CCCCNC(=O)COC(=O)c1cc(C)oc1C,-,-,.,-,-
COCCN1Cc2cccc(C(=O)Nc3cc(C)cc(C)c3)c2C1=O,-,-,.,-,-
Cc1sc2nc(C3CC3)nc(NCCNS(=O)(=O)c3ccccc3)c2c1C,-,-,-,.,-
COc1ccc(NC(=O)C(NC(=O)c2ccc(=O)[nH]c2)c2ccc(OC)cc2)cc1 (stereo not given),-,-,-,-,-
N#CCCN(Cc1cccs1)C(=O)c1ccc(Cl)cc1,.,.,.,-,.
COc1ccc(CC(=O)Nc2ccc3c(C)cc(=O)oc3c2)cc1OC,-,64,-,-,-
CC(=O)Nc1nc(Cn2nnc(-c3ccc4c(c3)OCO4)n2)nc(N(C)C)n1,-,-,-,.,-
CN(C)CCCN(Cc1cc2cc3c(cc2[nH]c1=O)OCO3)C(=S)Nc1ccccc1,-,-,.,-,-
CCOC(=O)c1ccc(NC(=O)C2CCCN(S(=O)(=O)c3ccc(F)cc3)C2)cc1 (stereo not given),-,59,-,-,-
CCCc1cc(-c2n[nH]c(=S)n2CC)cs1,-,-,?,-,-
